Data reported in PubChem BioAssay AID1159580 (chemical genetic matrix, 2015).
Several values for one entry are separate records, joined by “and”; a condition that tells them apart may be missing. Identical values can stand only once. Among all 5,500 compounds or so, about 2,000 (36%) were called active. About 18% were inconclusive and are not listed. Cut-off read from the data, not from the text of the source: active = normalized growth mostly below about 0.91 (no sharp cut-off); inconclusive = no clear call, values can overlap the other calls; inactive = mostly above about 0.92. The list shows a part of the results.

Test: chemical genetic growth profiling, strain panel (AID 1159580);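 note: tested at 20 µM; growth read once vehicle control cultures reached saturation at 30 °C; 1 = growth at the plate median or of vehicle wells; lower values mean less growth of the strain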
Conditions: S. cerevisiae deletion strains, growth OD
[1] = locus YAL013W, strain DEP1, stronger effect = lower value
[2] = locus YDR150W, strain NUM1, stronger effect = lower value
[3] = locus YGR078C, strain PAC10, stronger effect = lower value
[4] = locus YMR263W, strain SAP30, stronger effect = lower value
[5] = locus YPL055C, strain LGE1, stronger effect = lower value
[6] = locus YPL241C, strain CIN2, stronger effect = lower value
[7] = locus YBR229C, strain ROT2, stronger effect = lower value
[8] = locus YDL101C, strain DUN1, stronger effect = lower value
[9] = locus YEL061C, strain CIN8, stronger effect = lower value
[10] = locus YHR030C, strain SLT2, stronger effect = lower value
[11] = locus YHR087W, strain rtc3, stronger effect = lower value
[12] = locus YJR043C, strain POL32, stronger effect = lower value
[13] = locus YJR075W, strain HOC1, stronger effect = lower value
[14] = locus YLR039C, strain RIC1, stronger effect = lower value
[15] = locus YLR058C, strain SHM2 (second series), stronger effect = lower value
[16] = locus YLR085C, strain ARP6, stronger effect = lower value
[17] = locus YLR262C, strain YPT6, stronger effect = lower value
[18] = locus YML094W, strain GIM5, stronger effect = lower value
[19] = locus YMR219W, strain ESC1, stronger effect = lower value
[20] = locus YNL153C, strain GIM3, stronger effect = lower value
[21] = locus YNL298W, strain CLA4 (second series), stronger effect = lower value
[22] = locus YNL322C, strain KRE1, stronger effect = lower value
[23] = locus YNR030W, strain Alg12, stronger effect = lower value
[24] = locus YPR135W, strain CTF4, stronger effect = lower value

Measured: normalized growth

CNC(CC(=O)O)C(=O)O (configuration not stated)
inactive: [1] 1.02 | locus YAL040C, strain CLN3, stronger effect = lower value 1.02 | locus YCL061C, strain MRC1 (second series), stronger effect = lower value 1.02 | [2] 1.03 | locus YDR363W, strain ESC2, stronger effect = lower value 1 | locus YER002W, strain NOP16, stronger effect = lower value 1 | [3] 1.02 | [4] 1.01 | locus YMR307W, strain GAS1, stronger effect = lower value 1.02 | locus YNL175C, strain NOP13, stronger effect = lower value 1.01 | locus YNL197C, strain WHI3, stronger effect = lower value 1 | locus YNL224C, strain SQS1, stronger effect = lower value 1.01 | locus YOR083W, strain WHI5 (second series), stronger effect = lower value 1.05 | [5] 1.02 | [6] 1.03

CCOC(=O)CC(=O)Nc1scc(C)c1C(=O)OCC
inactive: [1] 0.988 | [7] 0.977 | [8] 0.97 | locus YDL134C, strain PPH21, stronger effect = lower value 0.923 | [2] 0.995 | [9] 0.943 | [3] 0.947 | [10] 0.906 | [11] 0.924 | locus YJL187C, strain SWE1, stronger effect = lower value 0.958 | [12] 0.979 | [13] 0.951 | locus YKL190W, strain CNB1, stronger effect = lower value 0.97 | [14] 0.987 | [15] 0.98 | [16] 0.872 | [17] 0.994 | [18] 0.933 | [19] 0.968 | [4] 0.984 | locus YNL128W, strain TEP1, stronger effect = lower value 0.98 | [20] 0.969 | [21] 0.934 | [22] 0.957 | [23] 0.924 | [5] 0.968 | [6] 0.936 | [24] 1.14

CCOC(=O)c1c(N=Cc2cc(Br)c(Br)cc2O)sc2c1CCCC2
active: [1] 0.131 | [7] 0.542 | locus YDL214C, strain PRR2, stronger effect = lower value 0.667 | locus YDR477W, strain SNF1, stronger effect = lower value 0.595 | [9] 0.265 | locus YER123W, strain YCK3, stronger effect = lower value 0.541 | locus YER133W, strain GLC7, stronger effect = lower value 0.696 | locus YGR040W, strain KSS1, stronger effect = lower value 0.612 | locus YGR052W, strain FMP48, stronger effect = lower value 0.45 | [3] 0.241 | locus YGR092W, strain DBF2, stronger effect = lower value 0.173 | [10] 0.211 and 0.239 | locus YHR079C, strain IRE1, stronger effect = lower value 0.262 | locus YHR082C, strain KSP1, stronger effect = lower value 0.368 | [11] 0.554 | locus YHR205W, strain SCH9, stronger effect = lower value 0.458 | locus YJL095W, strain BCK1, stronger effect = lower value 0.314 | locus YJL157C, strain FAR1, stronger effect = lower value 0.589 | [12] 0.318 | locus YJR066W, strain TOR1, stronger effect = lower value 0.38 | [13] 0.769 | locus YKL048C, strain ELM1, stronger effect = lower value 0.629 | locus YKL067W, strain YNK1, stronger effect = lower value 0.674 | locus YKL101W, strain HSL1, stronger effect = lower value 0.555 | locus YKL203C, strain TOR2, stronger effect = lower value 0.614 | [14] 0.164 | [15] 0.916 | [16] 0.118 | locus YLR113W, strain HOG1, stronger effect = lower value 0.475 | locus YLR133W, strain CKI1, stronger effect = lower value 0.608 | [17] 0.17 | locus YLR403W, strain SFP1, stronger effect = lower value 0.525 | locus YML070W, strain DAK1, stronger effect = lower value 0.576 | [18] 0.442 | locus YMR205C, strain PFK2 (second series), stronger effect = lower value 0.635 | [19] 0.83 | [4] 0.162 | locus YNL020C, strain ARK1, stronger effect = lower value 0.51 | [20] 0.511 | locus YNL183C, strain NPR1, stronger effect = lower value 0.468 | [21] 0.652 | locus YNL307C, strain MCK1 (second series), stronger effect = lower value 0.314 | [22] 0.714 | [23] 0.533 | locus YOL006C, strain TOP1, stronger effect = lower value 0.209 | locus YOL136C, strain PFK27, stronger effect = lower value 0.577 | locus YOR061W, strain CKA2, stronger effect = lower value 0.383 | locus YOR119C, strain RIO1, stronger effect = lower value 0.63 | locus YOR231W, strain MKK1, stronger effect = lower value 0.335 | locus YPL031C, strain PHO85, stronger effect = lower value 0.561 | [5] 0.113 | locus YPL153C, strain RAD53, stronger effect = lower value 0.511 | locus YPL204W, strain HRR25, stronger effect = lower value 0.575 | [6] 0.558 | locus YPL256C, strain CLN2, stronger effect = lower value 0.458 | [24] 0.635
inactive: locus YAR019C, strain CDC15, stronger effect = lower value 0.975 | locus YBL105C, strain PKC1, stronger effect = lower value 0.97 | locus YBR135W, strain CKS1, stronger effect = lower value 0.968 | locus YBR136W, strain MEC1, stronger effect = lower value 0.97 | locus YBR160W, strain CDC28, stronger effect = lower value 0.976 | locus YDL017W, strain CDC7, stronger effect = lower value 0.976 | locus YDL028C, strain MPS1, stronger effect = lower value 0.956 | locus YDL108W, strain KIN28, stronger effect = lower value 0.959 | locus YDL132W, strain cdc53, stronger effect = lower value 0.964 | locus YDR052C, strain DBF4, stronger effect = lower value 0.971 | locus YDR054C, strain cdc34, stronger effect = lower value 0.97 | locus YDR226W, strain ADK1, stronger effect = lower value 0.975 | locus YFL009W, strain cdc4, stronger effect = lower value 0.983 | locus YFL029C, strain CAK1, stronger effect = lower value 0.977 | locus YFR003C, strain YPI1, stronger effect = lower value 0.961 | locus YFR019W, strain FAB1, stronger effect = lower value 0.804 | locus YFR028C, strain CDC14, stronger effect = lower value 0.982 | locus YGR229C, strain SMI1, stronger effect = lower value 0.969 | locus YIL147C, strain SLN1, stronger effect = lower value 0.96 | locus YJL128C, strain PBS2, stronger effect = lower value 0.959 | locus YJR016C, strain ILV3, stronger effect = lower value 0.968 | locus YJR066W, strain TOR1 (second series), stronger effect = lower value 0.724 | locus YKL193C, strain SDS22, stronger effect = lower value 0.964 | locus YMR001C, strain CDC5, stronger effect = lower value 0.975 | locus YMR277W, strain FCP1, stronger effect = lower value 0.968 | locus YNL006W, strain LST8, stronger effect = lower value 0.976 | locus YNL161W, strain CBK1, stronger effect = lower value 0.981 | locus YNL207W, strain RIO2, stronger effect = lower value 0.969 | locus YNL222W, strain SSU72, stronger effect = lower value 0.974 | locus YOL078W, strain AVO1, stronger effect = lower value 0.967 | locus YOR329C, strain SCD5, stronger effect = lower value 0.974 | locus YPL209C, strain IPL1, stronger effect = lower value 0.975 | locus YPR025C, strain CCL1, stronger effect = lower value 0.981 | locus YPR106W, strain ISR1, stronger effect = lower value 0.968 | locus YPR111W, strain DBF20, stronger effect = lower value 0.964 | strain NNK1, stronger effect = lower value 0.96 | strain TSCII, stronger effect = lower value 0.971
0.963 (inactive) and 0.697 (active): [8]
